Compound activity: PubChem, National Center for Advancing Translational Sciences (NCATS)
The list is not random: actives were taken first. Their share in the collection is about 4.4%.
p53ts 32C kill: cytotoxicity in p53ts cells at permissive temperature. H1299-p53A138V at 32C, ATP luminescence viability, 24 h. Potency, µM (highest dose often 46.1 µM), without a hit: top-dose activity change, negative = cytotoxicity, actives largely listed as cytotoxic. actives 0.93% (n = 130,000). AID 924;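 also: 0% = DMSO and -100% = full killing by reference compound; nearly all actives have a fitted effect of over 55% in size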
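ATP-content luminescence (ATPlite) read-out after 24 h compound exposure at 32C in H1299-p53A138V cells (600/well). Tested up to 46 uM. Normalized to DMSO (0%) and 100 uM tamoxifen (100% killing); Hill-fit AC50.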
p53ts 39C kill: cytotoxicity in p53ts cells at nonpermissive temperature | H1299-p53A138V viability at 39C, ATP luminescence, 24 h | Potency, µM (top dose mostly 46.1 µM), inactives show top-dose activity change, negative = cell killing, hits mostly cytotoxic | actives 1.5% (n = 130,000); also: nearly all actives have a fitted effect of over 55% in size
ALOX12 inhib: 12-hLO (ALOX12) enzyme inhibition | actives 0.12% (n = 150,000) | Potency, µM (highest dose often 57.1 µM), for the others: at the top dose activity change, negative = inhibition, hits mostly inhibitors | purified 12-hLO, xylenol orange hydroperoxide absorbance | AID 1452 | P18054; also: nearly all actives have a fitted effect of over 55% in size
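Xylenol orange chromogenic assay: hydroperoxide from 12hLO oxidises Fe(II), giving red-shifted Fe(III)-XO absorbance. Conditions: 150 nM enzyme, 40 uM arachidonic acid, 25 mM Hepes pH 7.0, 0.01% Triton X-100, 30 min, room temperature.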
HPGD inh: blocks human HPGD enzyme activity; P15428; purified HPGD, NADH fluorescence kinetic, PGE2 substrate; Potency, µM, for the others: top-dose activity change, negative = inhibition, hits mostly inhibitors; actives 4.3% (n = 150,000); AID 894; active = well fitted inhibition curve with a large enough effect, not every such curve was filed as active; inconclusive = small, poorly fitted or top-dose-only effect, or another doubt; inactive = no such curve, though single readings can be large or run the other way
Target sequence (P15428 whole entry, looked up): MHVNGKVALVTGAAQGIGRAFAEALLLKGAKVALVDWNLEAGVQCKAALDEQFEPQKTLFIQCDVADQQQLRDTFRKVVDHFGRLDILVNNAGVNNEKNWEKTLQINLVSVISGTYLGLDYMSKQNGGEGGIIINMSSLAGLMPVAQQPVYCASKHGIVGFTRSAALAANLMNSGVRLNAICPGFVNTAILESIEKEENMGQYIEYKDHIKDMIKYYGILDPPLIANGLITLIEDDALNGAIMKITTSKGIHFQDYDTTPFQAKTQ
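20 nM HPGD preincubated 15 min at room temperature with compound in 50 mM Tris-HCl pH 8, 0.01% Tween 20. Started with 1 mM NAD+ and 30 uM prostaglandin E2; NADH fluorescence (360/450 nm) read 5 times over 30-s intervals, last minus first.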
* = called active by the depositor; u = inconclusive; x = no result given; [ ] = another dose, or the depositor's remark. Unless noted, calls follow the shape of the dose curve; as a rule, active = well fitted curve in the direction sought with a large enough effect; inconclusive = small, poorly fitted or top-dose-only effect, or another doubt; inactive = no such curve, though single readings can be large; an effect the other way counts as inactive or inconclusive. Unless noted, % is scaled to controls: 0 for no effect and ±100 for the full control effect; potency is read from the fitted curve at half-maximal effect.

SMILES	p53ts 32C kill	p53ts 39C kill	ALOX12 inhib	HPGD inh
O=S(=O)(Nc1ccc(-c2ccc(N3CCCCCC3)nn2)cc1)c1cccc(C(F)(F)F)c1	-12.4%	-12.1%	x	x
CC(C)(C)C(=O)Nc1sc2c(c1C#N)CCCCC2	-3.7%	7.7%	0.0%	-16.0%
Oc1ccccc1C(=S)N1CCCCC1	-14.7%	-7.4%	-4.1%	14.1µM*
COc1cc(C(=O)Nc2c(C(=O)Nc3ccccc3F)oc3ccccc23)cc(OC)c1OC	-18.3%	-23.3%	x	x
CCOC(=O)c1ccc(NC(=O)CC2Sc3ncnn3C2=O)cc1 (stereo not drawn)	9.1%	7.7%	-1.2%	15.8µM*
Cc1n[nH]c(=O)nc1NCC1CCCO1 (stereo not drawn)	3.3%	14.4%	5.6%	28.2µM*
O=C(/C=C/c1ccc(-c2ccccc2[N+](=O)[O-])o1)c1ccc(Br)cc1	x	x	-1.2%	-22.9%
COc1ccc2nc3sc(C(=O)Nc4cc(Cl)c(OC)cc4OC)cc3cc2c1	u	6.31µM*	x	x
Cc1ccn2cc(-c3ccc(NS(=O)(=O)c4ccccc4)cc3)nc2c1	x	x	-1.9%	22.4µM*
COc1ccc(CC(=O)Nc2cc(-c3nc4cccnc4s3)ccc2C)cc1	u	12.6µM*	x	x
O=C(NCc1ccccc1Cl)C(=O)NCC(c1ccco1)S(=O)(=O)c1cccs1 (stereo not drawn)	-2.0%	-10.3%	x	x
N#Cc1cc2c([nH]c1=S)CCCC2	x	x	-29.2%	14.1µM*
C[C@@](N)(Cc1ccc(O)cc1)C(=O)O	1.5%	18.9%	4.1%	-11.4%
CCCCCCSc1nnc2[nH]c(=O)cc(N)n12	x	x	4.0%	11.2µM*
N#Cc1ccccc1Sc1ccccc1C(=O)Nc1ccccc1	x	x	-5.5%	-2.9%
CCOc1ccc(OCCN2C(=O)NC3(CCCc4ccccc43)C2=O)cc1 (stereo not drawn)	-4.5%	-4.5%	-5.3%	-16.2%
COc1ccc(/C=C2/C(=O)N(c3nc4ccccc4s3)N=C2CSc2ccc(Cl)cc2)cc1	x	8.0%	-14.4%	14.1µM*
CCc1nn2c(=O)c(S(=O)(=O)Nc3ccc(C)c(C)c3)c(C)nc2s1	8.6%	-2.0%	x	x
CSCSC1=C(C#N)C(c2ccc(Cl)cc2)C(C(C)=O)=C(C)N1 (stereo not drawn)	14.4%	13.7%	-14.0%	31.6µM*
Oc1ccc(NCc2ccccc2OCc2ccccc2)cc1	9.0%	u	-6.0%	14.1µM*
Cc1ccc(CSCCNC(=O)/C=C/c2ccccc2Cl)cc1	x	x	u	8.91µM*
Cc1cc(C)c(NC(=O)Cn2nnc(-c3nc(-c4ccccc4)no3)c2N)c(C)c1	4.9%	12.6%	x	x
CN(C)CCNC(=O)c1ccc(Cc2nc3ccccc3[nH]2)cc1	-0.8%	-5.9%	0.7%	2.9%
O=C(O)Cn1c(SCc2ccccc2)nc2ccccc21	x	x	-1.1%	-5.3%
CSc1ncc(C(=O)Nc2ccccc2C(F)(F)F)c(-c2ccccc2)n1	-10.2%	x	x	x
SMILES	p53ts 32C kill	p53ts 39C kill	ALOX12 inhib	HPGD inh
COc1ccccc1/C=C/C(C)=O	x	x	-3.4%	-26.6%
CCSc1ncc(Cl)c(C(=O)N2CCN(c3ccc(OC)cc3)CC2)n1	3.7%	0.3%	x	x
CC(=O)NCCc1c(Cc2ccccc2)[nH]c2ccccc12	8.8%	-9.3%	-7.1%	14.1µM*
Cc1oc2c(C)c3oc(=O)c(CCC(=O)N4CCCCC4)c(C)c3cc2c1C	4.1%	-15.7%	x	x
Cc1cccc(C(=O)Oc2csc(=S)n2C(=O)c2cccc(C)c2)c1	0.9%	-1.1%	5.4%	14.1µM*
Cc1ccc(-c2cn3ccc(C)cc3n2)cc1	0.501µM*	0.631µM*	x	x
COc1cccc(C(=O)Nc2nnc(-c3cccs3)o2)c1	x	x	-21.4%	-26.8%
CC(C)CSc1nnc2[nH]c(=O)cc(N)n12	-6.2%	-6.5%	-1.8%	-29.9%
O=C(/C=C/c1ccc(Cl)cc1Cl)NCCSCc1ccccc1	x	x	-4.4%	14.1µM*
O=S(=O)(N/N=C\c1ccc(-c2ccccc2Cl)o1)c1ccccc1	1.7%	0.5%	-24.4%	15.8µM*
CCCCn1c(CN2CCN(c3cccc(Cl)c3)CC2)nc2c1c(=O)[nH]c(=O)n2C	-5.3%	-20.2%	-5.2%	9.3%
Cc1cc(C)n(CCc2nc(-c3ccc(C(C)(C)C)cc3)cs2)n1	x	x	-3.5%	x
COc1ccc(C(C)=O)cc1CSc1nnc(Nc2ccccc2)s1	x	x	-3.5%	25.1µM*
COc1ccc(C2=NCC(CSc3nccc(=O)[nH]3)S2)cc1 (stereo not drawn)	u	-24.6%	-1.1%	14.1µM*
O=C(COc1ccccc1F)c1ccc(O)cc1O	-9.1%	-2.3%	-23.7%	-15.8%
Cc1ccc2nc(/C(C#N)=C/c3ccc(-c4cccc(Cl)c4)o3)[nH]c2c1	u	3.98µM*	x	x
Cc1ccc(N2C(=O)c3ccccc3C2O)nc1 (stereo not drawn)	3.98µM*	5.01µM*	-0.1%	-18.4%
CCOP(=O)(OCC)C(C#N)=C1SCN(c2ccc(Cl)cc2)CS1	x	x	-1.1%	20µM*
Cc1ccc(O)c(-c2cc(C(=O)NCc3ccc4c(c3)OCO4)[nH]n2)c1	x	x	1.2%	3.16µM*
O=C(CCc1nc(-c2ccccc2F)no1)NC1CCCCC1	-2.1%	10.4%	2.2%	u
Cc1ccc(Cl)cc1N1CCN(c2nc3ccc(C(=O)c4ccccc4)cc3n3cnnc23)CC1	-4.0%	7.4%	x	x
COc1ncc2ncc(=O)n(Cc3ccc(F)cc3)c2n1	-4.2%	0.5%	-0.1%	-29.8%
O=C(NCC1CCCO1)c1onc(CSc2ccccc2)c1C(=O)O (stereo not drawn)	x	x	-1.1%	-9.2%
CCCCNC(=O)Cc1coc2ccc3ccccc3c12	x	x	-0.1%	14.1µM*
Cc1nc(SCn2nnc3ccccc3c2=O)nc(C)c1C	-0.6%	-8.6%	-3.5%	14.1µM*
SMILES	p53ts 32C kill	p53ts 39C kill	ALOX12 inhib	HPGD inh
COc1cccc(NC(=S)N/N=C2/CCCCc3ccccc32)c1	u	22.4µM*	u	-11.1%
C=C(C)CN(CC)C(=O)CSc1nc2ncc(Cl)cc2[nH]1	-10.0%	-13.1%	-4.0%	14.1µM*
Cc1sc(NC(=O)c2ccccc2)c(C(=O)NC(C)C)c1C	x	x	-6.4%	u
CCOC(=O)C(CC)Sc1nc2c(c(=O)[nH]c(=O)n2C)n1CCc1ccccc1 (stereo not drawn)	0.0%	6.5%	-5.6%	22.4µM*
Cc1ccc(N2CCN(C(=O)c3c(C)oc4ncnc(N5CCCCC5)c34)CC2)c(C)c1	15.2%	20µM*	x	x
C/C=C/c1ccc(OCCSc2nc(C)cc(=O)[nH]2)c(OC)c1	-15.3%	-25.4%	1.1%	-18.3%
CCOc1ccc(NC(=O)c2oc3ccccc3c2NC(=O)c2ccc(OC)cc2OC)cc1	-1.0%	22.9%	x	x
Cc1ccc2nc(-c3cccs3)c(Nc3c(C)cccc3C)n2c1	-4.1%	18.7%	x	x
O=C(O)c1ccc(Sc2nnc(-c3cccc(Br)c3)o2)c([N+](=O)[O-])c1	x	x	-1.0%	14.1µM*
